Reference: PubChem BioAssay (NCATS)
Records with an inconclusive call do not appear. A call without a number means that no potency is given here. Unmarked numbers belong to inactive results. Active and inactive are the calls of the source. The call rests on the fitted dose curve; in most records, active means well fitted inhibition curve with a large enough effect; inconclusive means small, poorly fitted or top-dose-only effect; inactive means flat fitted curve, though single readings scatter.

What follows are molecules tested on N140 (assay: qHTS profiling for inhibitors of Plasmodium falciparum proliferation (AID 504749; further: potency means the concentration at half of the fitted maximal effect)). Conditions: P. falciparum in erythrocytes, SYBR Green DNA, 72 h; series mostly up to 28.7 µM.
How it was run: (§1)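 Parasite proliferation within erythrocytes, 72 h exposure. Endpoint: SYBR Green I fluorescence after overnight lysis at room temperature. Controls: 0.29 uM artemisinin, DMSO.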
Further: nearly all actives have a fitted effect of over 60% in size.

| Compound | Potency |
| --- | --- |
| C[N+]1(CCC(C(N)=O)(c2ccccc2)c2ccccc2)CCCCC1 | inactive |
| Cc1c(Cl)c(=O)oc2cc(OP(=O)(OCCCl)OCCCl)ccc12 | 8.91 µM (active) |
| C[C@]12Cc3nonc3C[C@@H]1CC[C@@H]1[C@@H]2CC[C@@]2(C)[C@H]1CC[C@]2(C)O | inactive |

What follows are molecules tested on P93_24 in the same assay as above. Conditions: P. falciparum in erythrocytes, SYBR Green DNA, 72 h; series mostly up to 28.7 µM.
How it was run: as §1

| Compound | Potency |
| --- | --- |
| C[N+]1(CCC(C(N)=O)(c2ccccc2)c2ccccc2)CCCCC1 | inactive |
| O=C1NCN(c2ccccc2)C12CCN(CCCOc1ccc(F)cc1)CC2 | 8.91 µM (active) |
| Cc1c(Cl)c(=O)oc2cc(OP(=O)(OCCCl)OCCCl)ccc12 | 11.2 µM (active) |
| C[C@]12Cc3nonc3C[C@@H]1CC[C@@H]1[C@@H]2CC[C@@]2(C)[C@H]1CC[C@]2(C)O | inactive |

These molecules were tested on P94_40 in the same assay as above. Conditions: P. falciparum in erythrocytes, SYBR Green DNA, 72 h; series mostly up to 28.7 µM.
How it was run: as §1

| Compound | Potency |
| --- | --- |
| C[N+]1(CCC(C(N)=O)(c2ccccc2)c2ccccc2)CCCCC1 | inactive |
| Cc1c(Cl)c(=O)oc2cc(OP(=O)(OCCCl)OCCCl)ccc12 | 6.31 µM (active) |
| C[C@]12Cc3nonc3C[C@@H]1CC[C@@H]1[C@@H]2CC[C@@]2(C)[C@H]1CC[C@]2(C)O | inactive |

Each molecule was assayed on PC15 in the same assay as above. Conditions: P. falciparum in erythrocytes, SYBR Green DNA, 72 h; series mostly up to 28.7 µM.
How it was run: as §1

| Compound | Potency |
| --- | --- |
| C[N+]1(CCC(C(N)=O)(c2ccccc2)c2ccccc2)CCCCC1 | inactive |
| Cc1c(Cl)c(=O)oc2cc(OP(=O)(OCCCl)OCCCl)ccc12 | inactive |
| C[C@]12Cc3nonc3C[C@@H]1CC[C@@H]1[C@@H]2CC[C@@]2(C)[C@H]1CC[C@]2(C)O | inactive |
| C#C[C@]1(O)CC[C@H]2[C@@H]3CCC4=CC(=O)CCC4=C3C=C[C@@]21CC | 6.31 µM (active) |

These molecules were tested on PC26 in the same assay as above. Conditions: P. falciparum in erythrocytes, SYBR Green DNA, 72 h; series mostly up to 28.7 µM.
How it was run: as §1

| Compound | Potency |
| --- | --- |
| C[N+]1(CCC(C(N)=O)(c2ccccc2)c2ccccc2)CCCCC1 | inactive |
| C[C@]12Cc3nonc3C[C@@H]1CC[C@@H]1[C@@H]2CC[C@@]2(C)[C@H]1CC[C@]2(C)O | inactive |
| C#C[C@]1(O)CC[C@H]2[C@@H]3CCC4=CC(=O)CCC4=C3C=C[C@@]21CC | 6.01 µM (active) |

Each molecule was assayed on PC49 in the same assay as above. Conditions: P. falciparum in erythrocytes, SYBR Green DNA, 72 h; series mostly up to 28.7 µM.
How it was run: as §1

| Compound | Potency |
| --- | --- |
| C[N+]1(CCC(C(N)=O)(c2ccccc2)c2ccccc2)CCCCC1 | inactive |
| Cc1c(Cl)c(=O)oc2cc(OP(=O)(OCCCl)OCCCl)ccc12 | inactive |
| C[C@]12Cc3nonc3C[C@@H]1CC[C@@H]1[C@@H]2CC[C@@]2(C)[C@H]1CC[C@]2(C)O | inactive |
| C#C[C@]1(O)CC[C@H]2[C@@H]3CCC4=CC(=O)CCC4=C3C=C[C@@]21CC | 8.91 µM (active) |

These molecules were tested on SC27B in the same assay as above. Conditions: P. falciparum in erythrocytes, SYBR Green DNA, 72 h; series mostly up to 28.7 µM.
How it was run: as §1

| Compound | Potency |
| --- | --- |
| C[N+]1(CCC(C(N)=O)(c2ccccc2)c2ccccc2)CCCCC1 | inactive |
| Cc1c(Cl)c(=O)oc2cc(OP(=O)(OCCCl)OCCCl)ccc12 | 7.94 µM (active) |
| C[C@]12Cc3nonc3C[C@@H]1CC[C@@H]1[C@@H]2CC[C@@]2(C)[C@H]1CC[C@]2(C)O | inactive |

What follows are molecules tested on TAB109 in the same assay as above. Conditions: P. falciparum in erythrocytes, SYBR Green DNA, 72 h; series mostly up to 28.7 µM.
How it was run: as §1

| Compound | Potency |
| --- | --- |
| C[N+]1(CCC(C(N)=O)(c2ccccc2)c2ccccc2)CCCCC1 | inactive |
| Cc1c(Cl)c(=O)oc2cc(OP(=O)(OCCCl)OCCCl)ccc12 | 10 µM (active) |
| C[C@]12Cc3nonc3C[C@@H]1CC[C@@H]1[C@@H]2CC[C@@]2(C)[C@H]1CC[C@]2(C)O | inactive |
| C#C[C@]1(O)CC[C@H]2[C@@H]3CCC4=CC(=O)CCC4=C3C=C[C@@]21CC | 12.6 µM (active) |

What follows are molecules tested on TAB113 in the same assay as above. Conditions: P. falciparum in erythrocytes, SYBR Green DNA, 72 h; series mostly up to 28.7 µM.
How it was run: as §1

| Compound | Potency |
| --- | --- |
| C[N+]1(CCC(C(N)=O)(c2ccccc2)c2ccccc2)CCCCC1 | inactive |
| Cc1c(Cl)c(=O)oc2cc(OP(=O)(OCCCl)OCCCl)ccc12 | 10 µM (active) |
| C[C@]12Cc3nonc3C[C@@H]1CC[C@@H]1[C@@H]2CC[C@@]2(C)[C@H]1CC[C@]2(C)O | inactive |

These molecules were tested on W2 in the same assay as above. Conditions: P. falciparum in erythrocytes, SYBR Green DNA, 72 h; series mostly up to 28.7 µM.
How it was run: as §1

| Compound | Potency |
| --- | --- |
| C[N+]1(CCC(C(N)=O)(c2ccccc2)c2ccccc2)CCCCC1 | inactive |
| O=C1NCN(c2ccccc2)C12CCN(CCCOc1ccc(F)cc1)CC2 | 5.36 µM (active) |
| Cc1c(Cl)c(=O)oc2cc(OP(=O)(OCCCl)OCCCl)ccc12 | 6.75 µM (active) |
| C#C[C@]1(O)CC[C@H]2[C@@H]3CCC4=CC(=O)CCC4=C3C=C[C@@]21CC | 7.57 µM (active) |

What follows are molecules tested on HaCat (assay: Cytotoxic Profiling of Annotated Libraries Using Quantitative High-Throughput Screening (AID 1296008)). Conditions: Five cell lines viability, CellTiter-Glo ATP luminescence, 48-72 h; max response: stronger effect = lower value.
How it was run: (§2)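 Compounds were pin-transferred onto cells and incubated 48 or 72 hr at 37 degree Celsius, 95% humidity. CellTiter-Glo was added, plates sat 10 min at room temperature, then ATP-coupled luminescence was imaged as the viability read-out.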

| Compound | max response [%] | outcome |
| --- | --- | --- |
| C[N+]1(CCC(C(N)=O)(c2ccccc2)c2ccccc2)CCCCC1 | -10.3 |  |
| O=C(CCl)c1ccc(Cl)cc1Cl |  | inactive |
| CC#C[C@]1(O)CC[C@H]2[C@@H]3C[C@H](C)C4=CC(=O)CC[C@]4(C)[C@H]3CC[C@@]21C |  | inactive |
| Cc1c(Cl)c(=O)oc2cc(OP(=O)(OCCCl)OCCCl)ccc12 | 1.96 |  |
| C[C@]12Cc3nonc3C[C@@H]1CC[C@@H]1[C@@H]2CC[C@@]2(C)[C@H]1CC[C@]2(C)O |  | inactive |
| C#C[C@]1(O)CC[C@H]2[C@@H]3CCC4=CC(=O)CCC4=C3C=C[C@@]21CC |  | inactive |

The molecules below were run on KB-3-1 in the same assay as above. Conditions: Five cell lines viability, CellTiter-Glo ATP luminescence, 48-72 h; max response: stronger effect = lower value.
How it was run: as §2

| Compound | max response [%] |
| --- | --- |
| C[N+]1(CCC(C(N)=O)(c2ccccc2)c2ccccc2)CCCCC1 | 6.68 |
| Clc1ccc(CSC(Cn2ccnc2)c2ccc(Cl)cc2Cl)cc1 (stereo not given) | -15.3 |
| O=C1NCN(c2ccccc2)C12CCN(CCCOc1ccc(F)cc1)CC2 | 25 |
| Cc1c(Cl)c(=O)oc2cc(OP(=O)(OCCCl)OCCCl)ccc12 | -0.0609 |
